This is part of a sample that, as a whole, favours compounds with a hit. Of some 83,000 tested, about 20% had one in any assay.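 48-hour exposure, single concentration, 96-well plates; percent growth endpoint where 0 means no net growth. Active: below 10.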 The source made the active and inactive calls.
What was measured:
Test in all cases: NCI-60 one-dose screen, 48 h (100 = growth as untreated, 0 = no growth, -100 = all killed)
Details in all cases: 10 µM unless noted
[1] = tested on: DU-145 prostate
[2] = tested on: K-562 leukemia
[3] = tested on: MDA-MB-231 breast
[4] = tested on: RXF 393 renal
[5] = tested on: SF-268 CNS
[6] = tested on: SF-295 CNS
[7] = tested on: SF-539 CNS
[8] = tested on: UACC-257 melanoma
[9] = tested on: M14 melanoma
[10] = tested on: HT29 colon
[11] = tested on: SNB-75 CNS
[12] = tested on: SNB-19 CNS
[13] = tested on: U251 CNS
[14] = tested on: PC-3 prostate
[15] = tested on: SK-MEL-5 melanoma
[16] = tested on: UACC-62 melanoma
[17] = tested on: LOX IMVI melanoma
[18] = tested on: SK-MEL-28 melanoma
[19] = tested on: HCT-15 colon
[20] = tested on: MALME-3M melanoma

Measured: growth

COc1ccccc1Nc1nnc(COc2ccc(CNC(=O)CCCC/C=C/C(C)C)cc2OC)o1
inactive: [1] 99% | [2] 67.9% | [3] 99.2% | [4] 103% | [5] 90.8% | [6] 88.8% | [7] 93.4% | [8] 96.7% | [9] 95.4% | [10] 103% | [11] 94.5% | [12] 94.6% | [13] 102% | [14] 84.4% | [15] 98% | [16] 81.9% | [17] 95.6% | [18] 98.1%

COc1ccc(Cn2cc3c(c2)-c2oncc2CC3)cc1OC
inactive: [1] 10.3% | [2] 16.9% | [3] 16.9% | [5] 33.1% | [8] 59.2% | [19] 16.3% | [12] 42% | [13] 18.9% | [14] 25.5% | [16] 40.6% | [17] 37.3% | [18] 50.3%
active: [4] 9.09% | [7] -21.5% | [9] 4.9% | [10] 7.91% | [11] 0.447% | [15] 9.72%

CC(C)OC(=O)Nn1cnc2ccccc21
inactive: [1] 103% | [2] 96.7% | [3] 117% | [4] 108% | [5] 120% | [6] 103% | [7] 95.2% | [8] 109% | [19] 120% | [10] 111% | [11] 128% | [12] 111% | [13] 106% | [14] 101% | [15] 108% | [16] 107% | [17] 114% | [18] 128%

O=C1c2ccccc2CCc2ccccc21
inactive: [1] 104% | [20] 98% | [3] 96.8% | [4] 101% | [5] 96.5% | [6] 76.8% | [7] 107% | [8] 103% | [9] 96.2% | [19] 105% | [10] 103% | [11] 91.8% | [12] 100% | [13] 93.1% | [15] 98.6% | [16] 95.6% | [17] 93.6% | [18] 106%

CCCCCC(=C/c1ccccc1)/C=N/N=C(N)N
inactive: [20] 37% | [7] 45.5% | [14] 37.8%
active: [2] 5.26% | [4] -31.3% | [6] -64.3% | [19] -37.8% | [10] -66.3% | [15] -91.5% | [17] -37.6% | [18] -90.2%

O=C1C(Cl)=C(SC2=NCCN2)C(=O)c2ccccc21
active: [20] -50.3% | [9] 4.35% | [15] -29.6%
inactive: [2] 65% | [3] 56.3% | [4] 121% | [5] 62.1% | [6] 106% | [7] 105% | [8] 36.9% | [19] 83.3% | [10] 102% | [11] 153% | [12] 92.3% | [13] 63.9% | [14] 64.5% | [16] 74.3% | [17] 18% | [18] 78.9%

COc1ccc(C(=O)CN2C(=O)NC(c3ccccc3)(c3ccccc3)C2=O)cc1
inactive: [1] 116% | [20] 108% | [3] 106% | [4] 105% | [5] 101% | [6] 98.8% | [7] 92.9% | [8] 98.7% | [9] 103% | [19] 99.5% | [10] 100% | [11] 86.7% | [12] 102% | [13] 101% | [14] 95% | [15] 99.7% | [16] 99.4% | [17] 98% | [18] 103%

C=C1CCC2C3(C)COC(c4ccccc4)OC3CCC2(C)C1C/C=C1/C(=O)OCC1O (centres undefined)
inactive: [20] 99.8% | [3] 89.4% | [6] 87.6% | [9] 80.6% | [19] 61.9% | [10] 54.1% | [13] 64.9% | [16] 67.4% | [17] 72.6%

COc1ccc(C2=NN(C(=O)c3cc(-c4ccc(C)cc4)nc4ccccc34)C(c3cc(-c4ccccc4)nn3-c3ccccc3)C2)cc1 (centres undefined)
inactive: [1] 91.2% | [2] 84.1% | [3] 99.1% | [4] 95.2% | [5] 77.1% | [6] 86.7% | [7] 105% | [8] 96.8% | [9] 83.4% | [10] 105% | [11] 88.3% | [12] 83% | [13] 85.3% | [14] 74.7% | [15] 97.8% | [16] 83.5% | [17] 80.6% | [18] 93.8%

O=C(/C=C1\C(=O)N(Cc2ccccc2)c2ccccc21)c1ccc(OCCN2CCCCC2)cc1
active: [2] 2.2% | [4] 0.729% | [10] -58% | [17] -37.2%
inactive: [1] 47.5% | [3] 45.9% | [5] 73.9% | [6] 85.6% | [7] 51.9% | [8] 76.8% | [9] 37.9% | [11] 78.7% | [12] 88.1% | [14] 56.9% | [15] 94.9% | [16] 69.5% | [18] 96.9%

Cc1c(CN(C)C)cc(C(C)C)cc1C(C)C
inactive: [1] 113% | [20] 124% | [3] 104% | [4] 112% | [5] 111% | [6] 116% | [7] 118% | [8] 108% | [19] 113% | [10] 86.4% | [11] 96.7% | [12] 102% | [13] 100% | [14] 109% | [15] 104% | [16] 106% | [17] 98.7% | [18] 107%

COc1ccccc1Cn1cc2c(c1)-c1oncc1CC2
inactive: [1] 22.5% | [2] 15.9% | [3] 16.5% | [5] 35.2% | [8] 66.7% | [9] 14.4% | [11] 13.7% | [12] 38.3% | [13] 28.4% | [14] 25.4% | [15] 18% | [16] 54.6% | [17] 37.5% | [18] 55.3%
active: [4] 4.54% | [6] -28.8% | [7] -13.8% | [10] 9.87%

COC(=O)/C=C/c1cc(O)c2oc(-c3ccc(O)c(O)c3)c(C(=O)OC)c2c1
active: [6] -11.3% | [7] 2.83% | [11] 7.74% | [15] -13.3%
inactive: [1] 17.5% | [20] 57.4% | [3] 31.1% | [5] 25.2% | [8] 60.4% | [9] 21% | [19] 14.1% | [10] 59.8% | [12] 31.7% | [13] 18.1% | [14] 11.4% | [16] 36.6% | [17] 19.1% | [18] 57.2%

CC1=C[C@@H]2c3c(c(O)c(O)c4oc5cc(O)cc(O)c5c(=O)c34)[C@@H](c3cc(O)c(O)c4oc5cc(O)cc(O)c5c(=O)c34)[C@@H]2C(C)(C)C1
inactive: [1] 20.7% | [8] 27% | [19] 25.4%
active: [20] -10.3% | [3] -38.2% | [5] 3.54% | [6] -26.7% | [7] -5.82% | [9] -47% | [10] -19.6% | [12] 7.8% | [13] -8.73% | [14] 2.82% | [15] -78% | [16] -61.5% | [17] -98.2% | [18] -1.44%

COc1ccc(/C=C2\CCCC3=C2N=C2SC=NN2C3c2ccc(OC)c(OC)c2)cc1OC (centres undefined)
active: [17] 9.24%
inactive: [1] 24.9% | [2] 26.9% | [3] 55.2% | [4] 50.4% | [5] 41.6% | [6] 46.1% | [7] 37.4% | [8] 54.6% | [19] 34.2% | [10] 14.4% | [11] 40.1% | [12] 68.6% | [13] 30.2% | [14] 67.9% | [15] 30.8% | [16] 38.1% | [18] 66%

O=S(=O)(Cc1cccc2c(CS(=O)(=O)c3ccc(Cl)cc3)cccc12)c1ccc(Cl)cc1
inactive: [1] 91.2% | [2] 83.2% | [3] 97.3% | [4] 109% | [5] 92.5% | [7] 94.3% | [8] 107% | [9] 102% | [19] 92.8% | [10] 93.7% | [11] 88.1% | [12] 104% | [13] 104% | [14] 92% | [15] 92.3% | [16] 98.3% | [17] 94.1% | [18] 107%

CCCCN(CCCC)CC(O)CN(CC)CC (centres undefined)
inactive: [1] 113% | [2] 92.4% | [3] 95.8% | [4] 104% | [5] 106% | [7] 108% | [8] 105% | [9] 95% | [19] 104% | [10] 88% | [11] 87.3% | [12] 105% | [14] 97.7% | [15] 96.2% | [16] 105% | [17] 96.1% | [18] 109%

Reference: PubChem BioAssay (NCI)
